Values joined by “and” are separate entries in the source; they are usually repeats but may differ in a detail not shown here. Equal values may be shown once. Among all 5,500 compounds or so, about 2,000 (36%) were called active. Not shown: some 18% with an inconclusive outcome. No stated cut-off is given here; in the data, active means normalized growth mostly below about 0.91 (no sharp cut-off); inconclusive means no clear call, values can overlap the other calls; inactive means mostly above about 0.92. The list shows a part of the results.
Test: chemical genetic growth profiling, strain panel (AID 1159580);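 further: tested at 20 µM; growth read once vehicle control cultures reached saturation at 30 °C; 1 = growth at the plate median or of vehicle wells; lower values mean less growth of the strain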
Conditions: growth OD
[1] = S. cerevisiae deletion strains, locus YDR150W, strain NUM1, hits give low values
[2] = S. cerevisiae deletion strains, locus YGR078C, strain PAC10, hits give low values
[3] = S. cerevisiae deletion strains, locus YMR307W, strain GAS1, hits give low values

Measured: normalized growth

C=CCc1ccc(OC(=O)c2ccccc2)c(OC)c1
inactive: S. cerevisiae deletion strains, locus YBR021W, strain FUR4, hits give low values 1 | S. cerevisiae deletion strains, locus YBR229C, strain ROT2, hits give low values 0.99 | S. cerevisiae deletion strains, locus YCL029C, strain bik1, hits give low values 0.973 | S. cerevisiae deletion strains, locus YDL035C, strain GPR1, hits give low values 0.916 | S. cerevisiae deletion strains, locus YDL074C, strain BRE1, hits give low values 0.923 | S. cerevisiae deletion strains, locus YDL101C, strain DUN1, hits give low values 0.974 | S. cerevisiae deletion strains, locus YDL134C, strain PPH21, hits give low values 0.95 | S. cerevisiae deletion strains, locus YDL185W, strain tfp1, hits give low values 0.998 | S. cerevisiae deletion strains, locus YDL192W, strain arf1, hits give low values 0.928 | S. cerevisiae deletion strains, locus YDR101C, strain arx1, hits give low values 0.919 | [1] 0.997 | S. cerevisiae deletion strains, locus YDR162C, strain NBP2, hits give low values 0.947 | S. cerevisiae deletion strains, locus YDR318W, strain mcm21, hits give low values 0.939 | S. cerevisiae deletion strains, locus YDR388W, hits give low values 0.979 | S. cerevisiae deletion strains, locus YDR502C, strain sam2, hits give low values 0.944 | S. cerevisiae deletion strains, locus YER110C, hits give low values 1.03 | S. cerevisiae deletion strains, locus YER155C, strain BEM2, hits give low values 0.969 | S. cerevisiae deletion strains, locus YER167W, strain BCK2, hits give low values 0.939 | S. cerevisiae deletion strains, locus YGL078C, strain dbp3, hits give low values 0.956 | S. cerevisiae deletion strains, locus YGL086W, strain mad1, hits give low values 0.933 | S. cerevisiae deletion strains, locus YGL248W, strain PDE1, hits give low values 0.971 | [2] 0.974 | S. cerevisiae deletion strains, locus YGR135W, strain pre9, hits give low values 0.965 | S. cerevisiae deletion strains, locus YGR252W, strain gcn5, hits give low values 0.993 | S. cerevisiae deletion strains, locus YHR030C, strain SLT2, hits give low values 1 and 0.914 | S. cerevisiae deletion strains, locus YHR079C, strain IRE1 (second series), hits give low values 0.988 | S. cerevisiae deletion strains, locus YHR079C, strain IRE1, hits give low values 0.931 | S. cerevisiae deletion strains, locus YHR094C, strain hxt1, hits give low values 0.988 | S. cerevisiae deletion strains, locus YHR129C, strain ARP1, hits give low values 0.985 | S. cerevisiae deletion strains, locus YHR200W, strain rpn10, hits give low values 0.952 | S. cerevisiae deletion strains, locus YIL066C, strain RNR3, hits give low values 0.973 | S. cerevisiae deletion strains, locus YIL073C, strain SPO22, hits give low values 1.08 | S. cerevisiae deletion strains, locus YIL125W, strain kgd1, hits give low values 0.966 | S. cerevisiae deletion strains, locus YIR030C, strain dcg1, hits give low values 0.983 | S. cerevisiae deletion strains, locus YJL095W, strain BCK1, hits give low values 0.918 and 0.973 | S. cerevisiae deletion strains, locus YJL134W, strain LCB3, hits give low values 1 | S. cerevisiae deletion strains, locus YJL168C, strain set2, hits give low values 1 | S. cerevisiae deletion strains, locus YJL187C, strain SWE1 (second series), hits give low values 0.954 | S. cerevisiae deletion strains, locus YJR043C, strain POL32, hits give low values 0.936 | S. cerevisiae deletion strains, locus YJR066W, strain TOR1, hits give low values 0.954 | S. cerevisiae deletion strains, locus YKL009W, strain mrt4, hits give low values 0.925 | S. cerevisiae deletion strains, locus YKL068W, hits give low values 0.979 | S. cerevisiae deletion strains, locus YKL085W, strain MDH1 (second series), hits give low values 0.981 | S. cerevisiae deletion strains, locus YKL085W, strain MDH1, hits give low values 0.981 | S. cerevisiae deletion strains, locus YKR001C, strain vps1, hits give low values 0.908 | S. cerevisiae deletion strains, locus YLR039C, strain RIC1, hits give low values 0.958 | S. cerevisiae deletion strains, locus YLR058C, strain SHM2, hits give low values 0.952 | S. cerevisiae deletion strains, locus YLR102C, strain apc9, hits give low values 0.996 | S. cerevisiae deletion strains, locus YLR268W, strain sec22, hits give low values 0.965 | S. cerevisiae deletion strains, locus YLR330W, strain CHS5, hits give low values 0.983 | S. cerevisiae deletion strains, locus YLR371W, strain rom2, hits give low values 0.985 | S. cerevisiae deletion strains, locus YLR418C, strain cdc73, hits give low values 0.935 | S. cerevisiae deletion strains, locus YML016C, strain PPZ1, hits give low values 1 | S. cerevisiae deletion strains, locus YML032C, strain rad52, hits give low values 0.926 | S. cerevisiae deletion strains, locus YML124C, strain tub3, hits give low values 0.977 | S. cerevisiae deletion strains, locus YMR078C, strain ctf18, hits give low values 0.978 | S. cerevisiae deletion strains, locus YMR223W, strain ubp8, hits give low values 0.967 | S. cerevisiae deletion strains, locus YMR263W, strain SAP30, hits give low values 0.998 | [3] 1.2 | S. cerevisiae deletion strains, locus YNL067W, strain RPL9B, hits give low values 0.969 | S. cerevisiae deletion strains, locus YNL128W, strain TEP1, hits give low values 0.992 | S. cerevisiae deletion strains, locus YNL153C, strain GIM3, hits give low values 1.02 | S. cerevisiae deletion strains, locus YNL183C, strain NPR1, hits give low values 0.933 | S. cerevisiae deletion strains, locus YNL233W, strain BNI4, hits give low values 0.979 | S. cerevisiae deletion strains, locus YNL250W, strain rad50, hits give low values 1.03 | S. cerevisiae deletion strains, locus YNL271C, strain bni1, hits give low values 0.994 | S. cerevisiae deletion strains, locus YNL298W, strain CLA4, hits give low values 0.95 | S. cerevisiae deletion strains, locus YNL307C, strain MCK1, hits give low values 0.961 | S. cerevisiae deletion strains, locus YNR052C, strain pop2, hits give low values 0.998 | S. cerevisiae deletion strains, locus YOL006C, strain TOP1, hits give low values 0.779 | S. cerevisiae deletion strains, locus YOL012C, strain htz1 1.51 | S. cerevisiae deletion strains, locus YOL147C, strain pex11, hits give low values 0.964 | S. cerevisiae deletion strains, locus YOR061W, strain CKA2, hits give low values 0.986 | S. cerevisiae deletion strains, locus YOR069W, strain VPS5, hits give low values 0.994 | S. cerevisiae deletion strains, locus YOR136W, strain idh2, hits give low values 0.977 | S. cerevisiae deletion strains, locus YOR144C, strain elg1, hits give low values 0.981 | S. cerevisiae deletion strains, locus YOR231W, strain MKK1, hits give low values 0.915 | S. cerevisiae deletion strains, locus YOR316C, strain cot1, hits give low values 0.985 | S. cerevisiae deletion strains, locus YPL256C, strain CLN2, hits give low values 0.925 | S. cerevisiae deletion strains, locus YPR119W, strain clb2, hits give low values 0.971 | S. cerevisiae deletion strains, locus YPR141C, strain kar3, hits give low values 0.991 | S. cerevisiae deletion strains, locus YPR163C, strain tif3, hits give low values 0.943 | S. cerevisiae deletion strains, locus YPR167C, strain met16, hits give low values 0.943 | S. cerevisiae deletion strains, strain wtn01, hits give low values 0.906 | S. cerevisiae strains, strain wild type, hits give low values 0.93
active: S. cerevisiae deletion strains, locus YLR113W, strain HOG1, hits give low values 0.841 | S. cerevisiae deletion strains, locus YOR184W, strain ser1, hits give low values 0.571

COc1cc(CC(=O)O)ccc1O
inactive: S. cerevisiae deletion strains, locus YAL013W, strain DEP1, hits give low values 1 | S. cerevisiae deletion strains, locus YAL040C, strain CLN3, hits give low values 1.07 | S. cerevisiae deletion strains, locus YCL061C, strain MRC1 (second series), hits give low values 0.989 | [1] 0.992 | S. cerevisiae deletion strains, locus YDR363W, strain ESC2, hits give low values 0.982 | S. cerevisiae deletion strains, locus YER002W, strain NOP16, hits give low values 0.97 | [2] 0.986 | [3] 1.01 | S. cerevisiae deletion strains, locus YNL175C, strain NOP13, hits give low values 0.967 | S. cerevisiae deletion strains, locus YNL197C, strain WHI3, hits give low values 0.977 | S. cerevisiae deletion strains, locus YNL224C, strain SQS1, hits give low values 0.985 | S. cerevisiae deletion strains, locus YNL322C, strain KRE1, hits give low values 0.987 | S. cerevisiae deletion strains, locus YOR083W, strain WHI5 (second series), hits give low values 0.942 | S. cerevisiae deletion strains, locus YPL055C, strain LGE1, hits give low values 0.995 | S. cerevisiae deletion strains, locus YPL241C, strain CIN2, hits give low values 0.991

Source: PubChem BioAssay AID1159580 (chemical genetic matrix, 2015)
